The supplement of paper PMC10849652
Targets with a hit are over-represented here; the source holds about 7,900 in all. About 0.6% of all pairs of compound and target were hits.

Tests used:
Assay in all cases: log2 fold change, soluble protein after heating vs DMSO (PISA); higher = thermal stabilisation; K562 cells, 10 uM, 30 min; active = over 0.2 and 3.5 SD of the protein, either way, in both replicates (recomputed)
[1] = compound: CC1=C(C=C(C=C1)NC(=O)C2=CC(=CC=C2)C(C)(C)C#N)NC3=CC4=C(C=C3)N=CN(C4=O)C
In short: (§1)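 Values are thermal stability changes relative to control samples and are taken from duplicates. They are stated as log2 fold changes. Before quantification by TMTpro 16plex LC-MS/MS with equalised channel sums, K562 cells at 2×10^6 cells/mL were treated with 10 μM compound for 30 min, heated in aliquots for 3 min across 48°C-58°C, pooled, extracted in PBS with 0.5% NP-40 at 4°C, and centrifuged at 21,000xg for 90 min to give the soluble supernatant.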

[2] = compound: CC1=C(C=C(C=C1)NC(=O)C2=CC(=CC=C2)N(C)C)NC(=O)C3=CC=C(C=C3)O
In short: as §1

[3] = compound: CC1=CC=C(C=C1)SC2=C3C=C(SC3=CN=C2)C(=O)N
In short: as §1

[4] = compound: CC1=NC(=CC=C1)C2=C(N=C(N2)C(C)(C)C)C3=CC4=NC=CN=C4C=C3
In short: as §1

[5] = compound: CCCCN(Cc1ccc(C(=O)NO)cc1)C(=O)Nc1ccccc1 [Nexturastat A]
In short: as §1

[6] = compound: CCCS(=O)(=O)Nc1ccc(F)c(C(=O)c2c[nH]c3ncc(-c4ccc(Cl)cc4)cc23)c1F [vemurafenib]
In short: as §1

[7] = compound: CCCS(=O)(=O)Nc1ccc(F)c(C(=O)c2c[nH]c3ncc(Cl)cc23)c1F
In short: as §1

[8] = compound: CCCc1cc(C)[nH]c(=O)c1CNC(=O)c1cc(-c2ccnc(N3CCN(C)CC3)c2)cc2c1cnn2C(C)C
In short: as §1

[9] = compound: CCN(CC)Cc1ccc2cc(COC(=O)Nc3ccc(C(=O)NO)cc3)ccc2c1 [givinostat]
In short: as §1

[10] = compound: CCN(CCCOc1ccc2c(Nc3cc(CC(=O)Nc4cccc(F)c4)[nH]n3)ncnc2c1)CCOP(=O)(O)O [barasertib]
In short: as §1

[11] = compound: CC[C@@H]1C(=O)N(C)c2cnc(Nc3ccc(C(=O)NC4CCN(C)CC4)cc3OC)nc2N1C1CCCC1
In short: as §1

[12] = compound: CC[C@@H]1C(=O)N(C)c2cnc(Nc3ccc(C(=O)N[C@H]4CC[C@H](N5CCN(CC6CC6)CC5)CC4)cc3OC)nc2N1C(C)C [volasertib]
In short: as §1

[13] = compound: CC[C@H](C)N1C=C(C2=C(C=C(C=C21)C3=CN=C(C=C3)N4CCNCC4)C(=O)NCC5=C(C=C(NC5=O)C)C)C
In short: as §1

[14] = compound: CC[C@H](C)[C@@H](C(=O)N[C@@H]([C@@H](C)O)C(=O)N[C@@H](CC(C)C)C(=O)[C@]1(CO1)C)NC(=O)[C@H]([C@@H](C)CC)N(C)C(=O)C [epoxomicin]
In short: as §1

[15] = compound: CCn1c(C(=O)N(C2CC2)C2CC2)cc2c3c(ncn3C)c(Nc3cc(C)n(C)n3)nc21
In short: as §1

[16] = compound: CCn1cc(-c2ccnc3[nH]c(-c4cccc(CN(C)C)c4)cc23)c(-c2ccc(NC(=O)N(C)C)cc2)n1
In short: as §1

[17] = compound: CN(C)CC(=O)Nc1ccc2[nH]c(=O)c3ccccc3c2c1
In short: as §1

[18] = compound: CN(CCOC1=CC=C(C=C1)C[C@H]2C(=O)NC(=O)S2)C3=CC=CC=N3 (racemic) [rosiglitazone]
In short: as §1

[19] = compound: CN1C2=C(C3=C1C(=O)N(N=C3)CC4=CC(=CC=C4)N)SC(=C2)S(=O)C
In short: as §1

[20] = compound: CN1CCC(CNc2ccc3ncc(-c4cccc(OC(F)(F)F)c4)n3n2)CC1
In short: as §1

Measured: log2 fold change

DHX36 (UniProt Q9H2U1)
inactive: [1] 0.015 | [2] 0 | [3] -0.034 | [4] -0.033 | [5] 0.111 | [6] 0.012 | [7] 0.02 | [8] -0.005 | [9] -0.031 | [10] -0.064 | [11] 0.11 | [12] 0.059 | [13] 0.002 | [14] -0.032 | [15] -0.009 | [16] 0.032 | [17] -0.032 | [18] -0.015 | [19] 0.086 | [20] -0.027

FAM241A (UniProt Q8N8J7)
UniProt Q8N8J7, sequence (Q8N8J7 whole entry, looked up): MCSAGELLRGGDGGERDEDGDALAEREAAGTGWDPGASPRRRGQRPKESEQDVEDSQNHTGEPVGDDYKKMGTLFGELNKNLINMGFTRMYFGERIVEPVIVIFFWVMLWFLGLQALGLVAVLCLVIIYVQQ
inactive: [2] -0.012 | [3] -0.031 | [4] -0.028 | [6] -0.083 | [7] 0.015 | [8] -0.009 | [9] -0.037 | [10] 0.06 | [11] -0.026 | [12] 0.007 | [13] -0.002 | [15] 0.057 | [16] 0.037 | [17] -0.093 | [18] 0.011 | [19] 0.059 | [20] 0.08
active: [1] 0.536

DDX27 (UniProt Q96GQ7)
inactive: [1] -0.026 | [2] -0.057 | [4] -0.293 | [5] 0.249 | [6] -0.25 | [8] -0.142 | [9] 0.081 | [11] -0.033 | [13] 0.1 | [14] -0.184 | [15] -0.084 | [16] 0.116 | [17] -0.009 | [19] 0.162 | [20] 0.241

DDX46 (UniProt Q7L014)
UniProt Q7L014, sequence (Q7L014 whole entry, looked up): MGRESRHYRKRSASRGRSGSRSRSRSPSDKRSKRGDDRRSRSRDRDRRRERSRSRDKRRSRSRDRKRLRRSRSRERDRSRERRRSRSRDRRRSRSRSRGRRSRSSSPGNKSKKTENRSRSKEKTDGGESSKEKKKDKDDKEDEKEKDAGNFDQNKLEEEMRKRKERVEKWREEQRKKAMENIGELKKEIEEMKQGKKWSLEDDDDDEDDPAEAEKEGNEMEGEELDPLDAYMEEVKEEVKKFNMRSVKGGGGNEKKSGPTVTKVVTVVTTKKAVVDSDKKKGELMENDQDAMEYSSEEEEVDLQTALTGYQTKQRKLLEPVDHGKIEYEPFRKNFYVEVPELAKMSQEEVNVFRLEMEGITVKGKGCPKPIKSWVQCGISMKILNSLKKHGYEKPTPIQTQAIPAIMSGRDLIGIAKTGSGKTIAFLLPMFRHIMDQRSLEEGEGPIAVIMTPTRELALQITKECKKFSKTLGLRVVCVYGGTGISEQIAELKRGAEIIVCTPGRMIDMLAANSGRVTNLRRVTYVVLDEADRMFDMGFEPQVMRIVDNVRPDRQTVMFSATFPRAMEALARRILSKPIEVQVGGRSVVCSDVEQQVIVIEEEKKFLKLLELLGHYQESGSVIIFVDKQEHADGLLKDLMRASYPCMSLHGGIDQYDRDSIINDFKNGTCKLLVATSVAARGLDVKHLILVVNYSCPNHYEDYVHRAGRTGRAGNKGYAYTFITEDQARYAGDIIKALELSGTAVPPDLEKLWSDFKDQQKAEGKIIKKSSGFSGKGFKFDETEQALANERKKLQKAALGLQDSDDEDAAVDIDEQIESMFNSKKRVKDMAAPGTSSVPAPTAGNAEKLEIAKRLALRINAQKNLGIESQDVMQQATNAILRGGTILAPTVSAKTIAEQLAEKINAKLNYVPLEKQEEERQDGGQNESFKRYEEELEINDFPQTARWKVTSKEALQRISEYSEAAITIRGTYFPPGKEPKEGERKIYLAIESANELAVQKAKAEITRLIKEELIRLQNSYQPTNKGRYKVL
inactive: [1] 0.123 | [2] -0.117 | [3] 0 | [4] 0.069 | [5] -0.069 | [6] 0.099 | [7] 0.136 | [8] 0.001 | [9] 0.171 | [10] 0.13 | [11] -0.259 | [12] -0.275 | [13] 0.087 | [14] 0.192 | [15] -0.211 | [16] -0.129 | [17] 0.133 | [18] 0.106 | [19] -0.066 | [20] 0.087

EXOC7 (UniProt Q9UPT5)
inactive: [1] -0.116 | [2] -0.057 | [3] -0.014 | [4] -0.05 | [5] 0.065 | [6] 0.032 | [7] 0.07 | [8] 0.079 | [9] 0.09 | [10] 0.036 | [11] -0.156 | [13] 0.09 | [14] 0.048 | [15] -0.091 | [16] 0.015 | [17] 0.006 | [18] 0.048 | [19] 0.033
active: [12] -0.619 | [20] -0.317

EPHB4 (UniProt P54760)
UniProt P54760, sequence (P54760 whole entry, looked up): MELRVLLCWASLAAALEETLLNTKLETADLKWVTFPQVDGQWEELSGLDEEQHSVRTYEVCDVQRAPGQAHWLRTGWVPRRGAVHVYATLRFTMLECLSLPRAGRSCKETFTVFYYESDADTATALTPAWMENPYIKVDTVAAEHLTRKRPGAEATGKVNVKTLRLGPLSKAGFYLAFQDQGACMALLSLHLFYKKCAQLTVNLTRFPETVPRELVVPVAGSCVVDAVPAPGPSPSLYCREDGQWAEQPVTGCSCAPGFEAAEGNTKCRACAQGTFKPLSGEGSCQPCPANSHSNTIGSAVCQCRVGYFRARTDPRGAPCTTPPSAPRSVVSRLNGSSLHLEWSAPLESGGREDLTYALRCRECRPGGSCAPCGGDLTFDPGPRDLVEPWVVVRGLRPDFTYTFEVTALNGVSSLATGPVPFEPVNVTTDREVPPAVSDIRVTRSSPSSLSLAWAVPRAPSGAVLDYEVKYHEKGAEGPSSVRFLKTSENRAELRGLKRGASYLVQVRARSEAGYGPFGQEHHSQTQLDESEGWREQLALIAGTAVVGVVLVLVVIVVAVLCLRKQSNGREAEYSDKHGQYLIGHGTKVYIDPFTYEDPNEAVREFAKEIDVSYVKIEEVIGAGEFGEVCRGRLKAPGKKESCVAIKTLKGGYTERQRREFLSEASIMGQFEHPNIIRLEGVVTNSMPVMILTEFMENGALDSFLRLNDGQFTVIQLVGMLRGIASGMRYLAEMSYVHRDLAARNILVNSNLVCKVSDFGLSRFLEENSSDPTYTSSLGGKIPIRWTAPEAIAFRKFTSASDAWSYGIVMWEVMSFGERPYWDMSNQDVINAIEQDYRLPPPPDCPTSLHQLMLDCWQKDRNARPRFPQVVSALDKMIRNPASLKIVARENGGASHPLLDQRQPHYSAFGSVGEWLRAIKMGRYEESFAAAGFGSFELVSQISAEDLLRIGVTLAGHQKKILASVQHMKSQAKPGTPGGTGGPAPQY
inactive: [1] 0.057 | [2] -0.07 | [3] 0.392 | [7] -0.126 | [8] 0.001 | [12] -0.302

DOCK8 (UniProt Q8NF50)
inactive: [1] -0.094 | [2] -0.051 | [4] -0.086 | [5] 0.468 | [6] 0.134 | [8] 0.093 | [9] 0.245 | [10] 0.055 | [11] 0.01 | [13] 0.004 | [14] 0.119 | [15] -0.208 | [16] -0.094 | [17] -0.009 | [18] 0.028 | [19] 0.258 | [20] 0.137

DNM2 isoform 4 (UniProt P50570)
inactive: [1] 0.062 | [2] -0.001 | [4] 0.23 | [5] 0.089 | [8] -0.032 | [9] 0.159 | [10] 0.013 | [11] 0.026 | [13] -0.125 | [14] 0.241 | [15] 0.017 | [16] -0.01 | [18] 0.038 | [19] 0.027 | [20] -0.252

DSN1 (UniProt Q9H410)
UniProt Q9H410, sequence (Q9H410 whole entry, looked up): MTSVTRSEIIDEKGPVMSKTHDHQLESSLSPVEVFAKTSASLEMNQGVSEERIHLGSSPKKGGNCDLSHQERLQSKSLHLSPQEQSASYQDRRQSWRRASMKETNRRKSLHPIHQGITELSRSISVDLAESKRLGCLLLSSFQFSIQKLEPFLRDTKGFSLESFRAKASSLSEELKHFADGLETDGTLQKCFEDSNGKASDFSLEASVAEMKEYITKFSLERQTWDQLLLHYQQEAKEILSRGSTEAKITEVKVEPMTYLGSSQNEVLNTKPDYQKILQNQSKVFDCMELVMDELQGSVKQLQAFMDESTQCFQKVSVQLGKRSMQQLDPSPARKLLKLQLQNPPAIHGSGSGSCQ
active: [12] -0.418
inactive: [1] -0.02 | [2] -0.096 | [3] -0.003 | [4] 0.021 | [5] 0.051 | [6] 0.133 | [7] 0.022 | [8] 0.004 | [9] 0.053 | [10] 0.075 | [11] -0.218 | [13] -0.034 | [14] -0.004 | [15] -0.107 | [17] 0.007 | [18] -0.086 | [19] -0.008

EEF1AKNMT (UniProt Q8N6R0)
inactive: [1] 0.078 | [2] -0.037 | [3] 0.031 | [4] 0.026 | [5] -0.026 | [6] 0.084 | [7] 0.062 | [8] 0.075 | [9] 0.04 | [10] 0.076 | [11] -0.082 | [13] 0.111 | [14] 0.012 | [15] -0.038 | [16] 0.134 | [17] 0.092 | [18] 0.022 | [19] 0.075 | [20] -0.095
active: [12] -0.564

DHRS3 (UniProt O75911)
UniProt O75911, sequence (O75911 whole entry, looked up): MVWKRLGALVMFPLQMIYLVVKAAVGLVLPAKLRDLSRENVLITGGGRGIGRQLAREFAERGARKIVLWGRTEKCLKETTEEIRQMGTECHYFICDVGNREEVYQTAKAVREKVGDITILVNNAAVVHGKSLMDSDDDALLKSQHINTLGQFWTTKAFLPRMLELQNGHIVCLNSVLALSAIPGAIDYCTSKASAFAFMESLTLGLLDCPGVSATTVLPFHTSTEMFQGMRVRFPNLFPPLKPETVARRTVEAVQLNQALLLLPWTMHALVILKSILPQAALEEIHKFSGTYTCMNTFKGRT
inactive: [1] 0.075 | [2] -0.037 | [3] 0.019 | [4] 0.027 | [5] -0.037 | [6] -0.078 | [7] -0.04 | [8] -0.035 | [9] -0.051 | [10] -0.048 | [11] 0.134 | [12] 0.02 | [13] 0.02 | [14] -0.002 | [15] 0.001 | [16] 0.001 | [17] -0.054 | [18] -0.013 | [19] -0.062 | [20] 0.056

CYB561A3 isoform 2 (UniProt Q8NBI2)
UniProt Q8NBI2, sequence (Q8NBI2 whole entry, looked up): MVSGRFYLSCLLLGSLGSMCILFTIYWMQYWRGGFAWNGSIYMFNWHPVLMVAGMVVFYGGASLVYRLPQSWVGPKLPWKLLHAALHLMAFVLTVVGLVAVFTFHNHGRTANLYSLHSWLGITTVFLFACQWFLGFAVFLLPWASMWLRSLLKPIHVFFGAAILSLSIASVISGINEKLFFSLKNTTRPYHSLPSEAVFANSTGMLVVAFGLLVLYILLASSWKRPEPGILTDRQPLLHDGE
inactive: [1] 0.051 | [2] 0.025 | [3] -0.074 | [4] 0.02 | [7] 0.059 | [8] -0.086 | [9] 0.033 | [10] -0.057 | [11] -0.058 | [12] 0.103 | [13] -0.089 | [15] -0.007 | [16] -0.241 | [18] 0.052 | [19] -0.021 | [20] 0.032

ELF1 (UniProt P32519)
inactive: [1] 0.056 | [2] -0.05 | [3] 0 | [4] 0.033 | [5] -0.051 | [7] 0.091 | [9] 0.152 | [11] 0.116 | [12] -0.516 | [13] 0.185 | [14] 0.117 | [15] -0.161 | [19] 0.027

EIF4G3 isoform 3 (UniProt O43432)
UniProt O43432, sequence (O43432 whole entry, looked up): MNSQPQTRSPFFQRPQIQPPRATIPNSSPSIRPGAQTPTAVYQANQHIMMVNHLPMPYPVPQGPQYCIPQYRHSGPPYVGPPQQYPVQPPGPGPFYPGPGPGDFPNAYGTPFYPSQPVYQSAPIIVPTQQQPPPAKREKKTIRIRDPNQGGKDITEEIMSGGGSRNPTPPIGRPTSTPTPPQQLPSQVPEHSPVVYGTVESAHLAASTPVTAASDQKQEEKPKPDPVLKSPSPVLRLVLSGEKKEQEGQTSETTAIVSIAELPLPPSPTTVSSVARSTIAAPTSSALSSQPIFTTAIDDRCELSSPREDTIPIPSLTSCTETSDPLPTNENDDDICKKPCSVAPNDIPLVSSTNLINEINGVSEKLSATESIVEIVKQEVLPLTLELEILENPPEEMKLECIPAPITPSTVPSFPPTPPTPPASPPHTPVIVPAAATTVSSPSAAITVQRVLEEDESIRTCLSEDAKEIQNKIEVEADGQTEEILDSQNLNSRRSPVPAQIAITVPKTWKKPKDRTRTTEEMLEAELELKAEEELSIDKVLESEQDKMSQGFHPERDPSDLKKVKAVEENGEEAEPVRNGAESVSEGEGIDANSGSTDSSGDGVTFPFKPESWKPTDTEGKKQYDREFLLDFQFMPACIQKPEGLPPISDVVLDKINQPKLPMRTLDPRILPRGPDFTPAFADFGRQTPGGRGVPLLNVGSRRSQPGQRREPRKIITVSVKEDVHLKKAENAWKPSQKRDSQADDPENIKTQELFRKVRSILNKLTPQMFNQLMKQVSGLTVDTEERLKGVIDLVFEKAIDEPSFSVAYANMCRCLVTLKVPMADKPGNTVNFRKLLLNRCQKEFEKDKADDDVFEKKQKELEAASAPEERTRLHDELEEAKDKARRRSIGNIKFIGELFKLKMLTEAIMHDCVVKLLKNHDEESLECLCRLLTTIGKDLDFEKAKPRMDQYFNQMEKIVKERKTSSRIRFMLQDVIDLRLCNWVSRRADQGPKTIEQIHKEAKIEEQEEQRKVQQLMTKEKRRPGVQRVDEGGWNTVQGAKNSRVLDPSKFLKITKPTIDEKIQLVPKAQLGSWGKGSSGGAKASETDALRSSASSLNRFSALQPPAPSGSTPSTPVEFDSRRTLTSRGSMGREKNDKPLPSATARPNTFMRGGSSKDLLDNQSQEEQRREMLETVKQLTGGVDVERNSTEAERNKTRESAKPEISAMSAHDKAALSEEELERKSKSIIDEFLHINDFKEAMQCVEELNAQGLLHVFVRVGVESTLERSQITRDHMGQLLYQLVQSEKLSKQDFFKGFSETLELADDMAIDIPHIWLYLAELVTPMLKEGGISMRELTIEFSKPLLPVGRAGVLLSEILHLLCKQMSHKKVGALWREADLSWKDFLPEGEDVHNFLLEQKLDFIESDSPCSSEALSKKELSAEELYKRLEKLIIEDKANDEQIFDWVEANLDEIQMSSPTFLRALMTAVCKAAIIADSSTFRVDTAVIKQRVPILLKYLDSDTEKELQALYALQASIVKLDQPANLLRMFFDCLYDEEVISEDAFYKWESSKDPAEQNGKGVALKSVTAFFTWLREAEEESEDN
inactive: [1] -0.024 | [2] 0.01 | [3] 0 | [4] -0.015 | [6] 0.047 | [7] 0.002 | [8] 0.067 | [9] 0.08 | [10] 0.059 | [11] -0.074 | [12] -0.165 | [13] 0.007 | [15] 0.012 | [17] 0.039 | [18] 0.019 | [19] 0.021

EDEM2 (UniProt Q9BV94)
inactive: [1] -0.064 | [2] -0.001 | [3] -0.084 | [4] -0.204 | [5] 0.036 | [6] -0.032 | [7] -0.149 | [8] 0.095 | [9] 0.013 | [10] 0.21 | [12] -0.159 | [13] -0.035 | [14] -0.006 | [15] 0.033 | [16] -0.087 | [17] -0.001 | [18] -0.077 | [19] -0.003 | [20] 0.161

EGR1 (UniProt P18146)
inactive: [1] -0.128 | [2] -0.024 | [3] -0.404 | [5] 0.53 | [6] 0.305 | [7] -0.13 | [8] -0.027 | [9] -0.06 | [10] -0.048 | [12] 0.085 | [13] 0.158 | [14] 0.489 | [15] 0.113 | [16] 0.228 | [17] -0.241 | [18] 0.08 | [20] -0.56

FAM118B (UniProt Q9BPY3)
active: [12] -0.445 | [20] -0.373
inactive: [1] 0 | [2] 0.03 | [3] 0.037 | [4] 0.055 | [5] 0.099 | [6] 0.048 | [7] 0.003 | [8] 0.044 | [9] 0.063 | [10] 0.093 | [11] -0.087 | [13] 0.035 | [14] 0.036 | [15] -0.008 | [16] -0.067 | [17] 0.11 | [18] 0.026

EXTL2 (UniProt Q9UBQ6)
UniProt Q9UBQ6, sequence (Q9UBQ6 whole entry, looked up): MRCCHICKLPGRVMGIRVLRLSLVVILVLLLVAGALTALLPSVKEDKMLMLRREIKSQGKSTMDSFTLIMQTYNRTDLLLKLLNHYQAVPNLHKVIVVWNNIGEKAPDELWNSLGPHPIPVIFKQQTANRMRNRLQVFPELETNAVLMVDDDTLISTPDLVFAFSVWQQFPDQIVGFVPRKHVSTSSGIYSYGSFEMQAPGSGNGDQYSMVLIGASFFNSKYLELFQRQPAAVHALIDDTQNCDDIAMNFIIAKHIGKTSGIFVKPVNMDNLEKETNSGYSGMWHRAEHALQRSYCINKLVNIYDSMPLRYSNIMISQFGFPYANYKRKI
inactive: [1] 0.072 | [2] -0.003 | [3] -0.017 | [4] -0.003 | [5] -0.163 | [6] -0.002 | [7] -0.031 | [8] -0.043 | [9] -0.039 | [10] -0.053 | [11] 0.057 | [12] -0.052 | [13] 0.041 | [14] -0.035 | [15] -0.04 | [16] -0.046 | [17] 0.06 | [18] -0.024 | [19] -0.001 | [20] -0.157
